Compound activity as filed in PubChem BioAssay.
This is a sample that favours compounds with a hit; in the whole collection about 3.7% have one here.
Rce1 inhib: yeast Ras-converting enzyme inhibition; Q03530; yeast membranes, quenched prenylated peptide cleavage fluorescence; calls only; 290,000 compounds, 0.27% hits; AID 2563;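 active means fall in fluorescence gain of 50% or more versus controls, with final raw signal at or below 3038400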;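 further: plate controls were neutral control wells for no effect and wells lacking membranes for full effect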
Target sequence (Q03530 whole entry, looked up): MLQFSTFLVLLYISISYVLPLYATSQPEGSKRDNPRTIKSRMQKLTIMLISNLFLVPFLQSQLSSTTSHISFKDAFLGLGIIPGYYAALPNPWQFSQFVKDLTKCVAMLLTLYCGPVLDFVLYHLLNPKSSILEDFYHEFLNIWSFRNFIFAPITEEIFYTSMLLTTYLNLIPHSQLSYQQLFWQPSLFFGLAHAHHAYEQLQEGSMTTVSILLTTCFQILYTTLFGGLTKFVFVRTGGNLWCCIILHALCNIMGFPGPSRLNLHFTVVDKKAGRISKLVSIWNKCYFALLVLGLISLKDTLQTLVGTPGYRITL
PfHsp90 yeast 2: inhibits growth of yeast expressing Plasmodium falciparum Hsp90; AID 504621; 310,000 compounds, 0.32% hits; inhibition, % at 9.4 µM; S. cerevisiae expressing PfHsp90, BacTiter-Glo ATP, 48 h; yeast lacking PDR1 and PDR3 efflux regulators;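 active means every replicate shows inhibition above about 80%, whatever the replicate mean, limit read from the data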;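 further: 0% = DMSO neutral controls and 100% = 20 µM radicicol positive controls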
tim10-1 inh: inhibits growth of tim10-1 mutant yeast; S. cerevisiae tim10-1 ts strain growth, BacTiter-Glo, 24 h; inhibition, % at 20 µM; 330,000 compounds, 2.2% hits;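 active means inhibition of at least 40%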;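 further: mutant grown at 25 °C; 0% = DMSO wells with yeast and 100% = wells holding no yeast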
TIM10 inh: TIM10 yeast growth inhibition | S. cerevisiae TIM10 strain growth, BacTiter-Glo luminescence, 24 h | inhibition, % at 10 µM | 330,000 compounds, 1.4% hits | AID 463195;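 active means inhibition of 40% or more at the single tested concentration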;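 further: wild-type TIM10 isogenic control strain grown at permissive 25 °C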
tim23-1 inh: growth inhibitors of tim23-1 mutant yeast; S. cerevisiae tim23-1 growth, BacTiter-Glo luminescence, 24 h; 330,000 compounds, 1.3% hits; inhibition, % at 20 µM;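 active means growth inhibition of the mutant yeast at or above 50%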;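 further: temperature-sensitive mutant grown at 25 °C; plate controls were DMSO-treated mutant yeast for no effect and medium wells lacking yeast for full effect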
tim23-1 conf: tim23-1 yeast growth inhibition, confirmed. shares compounds with tim23-1 inh. S. cerevisiae tim23-1 growth, BacTiter-Glo luminescence, 24 h. inhibition, % at 20 µM. 4,400 compounds, 83% hits;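 active means inhibition above about 39% in either of two replicate wells at 20 µM, limit read from the data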;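 further: temperature-sensitive tim23-1 mutant grown at 25 °C; 0% = DMSO wells with yeast and 100% = medium wells without yeast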
* = called active by the depositor; i = inactive; / = no result shown.

SMILES	Rce1 inhib	PfHsp90 yeast 2	tim10-1 inh	TIM10 inh	tim23-1 inh	tim23-1 conf
Cc1ccc(NC(=O)NCCN2CCCCC2)cc1C	i	-25.2	-14.3	8.8	-4.2	/
Cc1ccc(NC(=O)c2ccc(Cl)c(S(=O)(=O)Nc3c(C)n(C)n(-c4ccccc4)c3=O)c2)cc1Cl	/	-13.8	22.7	21.9	21.0	/
CCC(C)c1ccc(NC(=O)C2CC3CCC2C3)cc1 (stereo not given)	i	-10.2	23.6	38.7	52.0*	50.7*
CN(C)C(=O)[C@H]1C[C@H]1[C@@H](O)[C@H](CO)NC(=O)[C@H](COCc1ccccc1)NC(=O)OC(C)(C)C	i	23.5	-20.1	11.1	5.4	/
COc1cc(NC(=S)NC(=O)CCc2ccccc2)cc(OC)c1	i	2.4	24.8	38.6	51.0*	40.6*
Clc1ccc(-c2[nH]ncc2N=Nc2ccccc2)cc1	i	-11.4	29.9	37.6	67.7*	-2.0
COc1ccc(CC(=O)OCC(=O)Nc2cccc(Cl)c2)cc1	i	6.7	16.4	6.4	24.4	/
O=C(NC(NC(=S)Nc1c(Cl)cccc1Cl)C(Cl)(Cl)Cl)c1cccc([N+](=O)[O-])c1 (stereo not given)	i	9.8	-2.1	-4.9	9.1	/
CCCCn1c(N)c(N(CCOC)C(=O)C2CCN(c3ncnc4sc(C)c(C)c34)CC2)c(=O)[nH]c1=O	i	/	13.7	6.0	52.7*	47.4*
O=[N+]([O-])C(/C=C(\Cl)[N+](=O)[O-])=C(N1CCCCC1)N1CCCCC1	/	-43.5	4.8	6.1	23.4	/
O=C(CN(C(=O)c1csnn1)c1cccc(C(F)(F)F)c1)NCc1ccc(F)cc1	/	-41.6	1.8	-9.1	-2.0	/
Cc1ccc(NC(=S)NCCSc2ccc(Cl)cc2)c(C)c1	i	-19.7	30.7	-7.6	24.5	/
N#C/C(=C\c1cccnc1)c1ccc([N+](=O)[O-])cc1	/	15.5	33.9	28.0	55.2*	36.1
COc1ccc2cc3cc(C(=O)NC4CC4)sc3nc2c1	i	-4.7	4.1	15.1	3.3	/
Cc1csc2nc(O)c(C(=O)NC3CCCCC3C)c(=O)n12 (stereo not given)	i	/	29.8	22.7	66.5*	44.4*
CN(C#N)c1nc(Cl)nc(Nc2cccc(Cl)c2)n1	i	10.6	39.8	13.1	69.0*	-54.6
CSC1=N/C(=C\c2ccccc2F)C(=O)S1	i	13.8	20.6	11.8	51.8*	50.9*
CCOC(=O)C1=C(COC(=O)CCNS(=O)(=O)c2ccc(C)c(C)c2)NC(=O)NC1C (stereo not given)	/	-1.1	-2.5	-4.4	-0.2	/
S=c1[nH]nc(COc2ccccc2)n1/N=C/c1cccc(Cl)c1Cl	i	-46.1	31.6	39.0	61.2*	44.4*
COc1cccc(-c2nn(-c3ccccc3)cc2CN2CCCO2)c1	i	-22.1	28.8	11.0	25.8	/
CC(C)Oc1cc(O)c2c(=O)c(-c3ccc(O)cc3)coc2c1	i	-16.8	37.0	22.0	56.9*	61.3*
O=C(O)c1ccc(CSc2nnc(-c3ccccc3)n2-c2ccccc2)cc1	i	-1.9	18.0	-1.0	2.9	/
Cc1ccccc1CNC(=O)c1ccccc1N	i	6.7	9.2	-4.4	12.7	/
O=C(Oc1ccc(Cl)c2cccnc12)c1ccco1	i	-41.6	26.6	22.6	51.8*	45.7*
FC(F)Oc1ccc(/C=N/n2c(Cc3ccc(Br)cc3)n[nH]c2=S)cc1	/	9.7	29.4	31.0	51.0*	53.0*
SMILES	Rce1 inhib	PfHsp90 yeast 2	tim10-1 inh	TIM10 inh	tim23-1 inh	tim23-1 conf
O=C(CSc1ccc(C(F)(F)F)cn1)Nc1ccccc1	i	25.6	-10.7	2.2	5.8	/
O=C(CN1CCN(CC(=O)Nc2ccccc2Cc2ccccc2)CC1)Nc1ccccc1Cl	i	-4.5	6.4	-25.9	-3.4	/
S=c1[nH]nc(COc2ccccc2)n1/N=C/C=C/c1ccccc1	i	-1.8	15.6	20.4	7.2	/
Cc1ccc(/C=N/n2c(COc3ccccc3)n[nH]c2=S)cc1	i	-23.7	21.2	35.7	52.8*	27.5
COc1ccc(CCC(=O)Nc2cccc(Cl)c2)cc1	i	-3.1	10.5	32.9	59.2*	65.3*
CCOC(=O)CCCCC(=O)c1[nH]c(=O)[nH]c1CSc1nnc2c3ccccc3n(C(C)C)c2n1	i	5.9	21.1	-9.9	-5.5	/
Cc1ccc(Nc2c(-c3ccccn3)nc3cc(C)ccn23)cc1	i	4.5	35.5	25.2	57.2*	50.4*
Fc1ccc(Nc2nc(NCc3ccco3)c3ccccc3n2)cc1	i	18.7	-19.9	-20.5	97.9*	3.8
COc1ccc(-c2nc(-c3cccc(C)c3)nc(N3CCN(C)CC3)c2C#N)cc1	i	-2.6	30.1	35.6	59.0*	43.5*
Cc1c2ccccc2nc2ccccc12	i	14.3	26.3	21.5	70.4*	62.6*
O=C(NCc1csc(-c2cccs2)n1)Nc1cccc(Cl)c1	i	-0.6	23.6	36.9	52.6*	63.7*
COc1ccc(CCNS(=O)(=O)c2ccc(N3CCCC3=O)cc2)cc1	i	-14.7	18.3	4.1	13.2	/
CCC(C(=O)N(C(C)C)C(C)C)c1ccccc1 (stereo not given)	/	16.3	6.9	-7.3	-5.6	/
CCCc1ccc(S(=O)(=O)N/N=C(/C)c2ccc3c(c2)OCO3)cc1	i	-16.7	35.3	14.2	52.8*	48.0*
O=C(O)C1CN(C(=O)c2ccccc2)c2cc(Cl)ccc2O1 (stereo not given)	i	3.1	-2.0	3.2	0.1	/
COc1ccc(CCNS(=O)(=O)CCNC(=O)c2ccc(OC)cc2)cc1	i	-15.3	-14.6	2.9	-7.8	/
C#CCOCCOCCOCCNc1nc(N2CCN(C(=O)CCCCCCCCCCNC(=O)[C@H]([C@@H](C)CC)n3cc(CCCCN=C(N)N)nn3)CC2)nc(N2CCN(C(=O)CCCCCCCCCCNC(=O)[C@H](CCCCN)n3cc(C)nn3)CC2)n1	/	/	35.7	12.1	58.0*	41.4*
O=C(Nc1cccnc1)c1cc(F)c(F)cc1Cl	i	/	7.8	-8.8	2.6	/
FC(F)(F)c1ccccc1CN1CCCC(N2CCN(c3ccccc3)CC2)C1 (stereo not given)	i	7.8	23.5	6.0	20.7	/
O=C(CCCN1C(=O)/C(=C/c2ccccc2OC(F)F)SC1=S)Nc1cccnc1	/	/	15.6	23.5	50.9*	51.5*
CCc1c(C)sc2nc(C(C)C)nc(SCC(=O)N3CCc4ccccc4C3)c12	i	/	19.2	23.9	50.6*	41.0*
Cc1cccc(C(CC(=O)O)NC(=O)C(F)(F)F)c1 (stereo not given)	i	17.4	-1.2	2.2	5.7	/
C=CCn1sc(=N)c(C#N)c1N	i	-2.5	-5.8	-12.4	1.4	/
CCN1CCN(c2ncnc3c2cnn3-c2ccccc2)CC1	i	5.0	-1.1	0.0	-9.4	/
